Rows were chosen to be rich in hits. Some 1.1% of all compounds tested hit in one or more screens of this group.
AmpC detergent = qHTS Inhibitors of AmpC Beta-Lactamase (assay with detergent). P00811. AmpC hydrolysis of nitrocefin, absorbance 480 nm, 0.01% Triton. Potency, µM (series often up to 114 µM), for inactives: top-dose activity change, negative = inhibition, actives largely listed as inhibitors. hit rate 0.041% among 370,000. AID 485294, 2010;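 also: 0% = no-compound wells and -100% = no-enzyme wells; nearly all actives have a fitted effect of over 25% in size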
Target sequence (P00811 whole entry, looked up): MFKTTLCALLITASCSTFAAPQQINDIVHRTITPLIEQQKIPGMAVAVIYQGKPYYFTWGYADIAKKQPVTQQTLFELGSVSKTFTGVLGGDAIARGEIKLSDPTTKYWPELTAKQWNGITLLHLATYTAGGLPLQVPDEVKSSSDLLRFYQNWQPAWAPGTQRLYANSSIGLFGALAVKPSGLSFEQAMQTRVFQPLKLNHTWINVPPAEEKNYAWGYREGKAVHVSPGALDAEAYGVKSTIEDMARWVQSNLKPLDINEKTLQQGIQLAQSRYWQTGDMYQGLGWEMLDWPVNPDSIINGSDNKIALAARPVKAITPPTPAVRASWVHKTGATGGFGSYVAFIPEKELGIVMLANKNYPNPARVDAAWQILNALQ
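20 mM phosphate pH 7.0 + 0.01% (detergent screen) or 0.0001% Triton X-100; 5.3 nM AmpC reagent; cpd preinc 15 min RT; nitrocefin (800 uM stock) to start; A480 q20 s × 4 min; Activity was normalised to no-enzyme and no-compound control wells.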
Giardia FBPA inh-1 = qHTS Assay for Inhibitors of Fructose-1,6-bisphosphate Aldolase from Giardia Lamblia. hit rate 0.71% among 290,000. purified Giardia FBPA. Potency, µM (top dose mostly 59.6 µM), for inactives: at the highest dose activity, negative = inhibition, most hits filed as inhibitors. A8B2U2. AID 2451, 2010; also: nearly all actives have a fitted effect of over 55% in size
Target sequence (A8B2U2 whole entry, looked up): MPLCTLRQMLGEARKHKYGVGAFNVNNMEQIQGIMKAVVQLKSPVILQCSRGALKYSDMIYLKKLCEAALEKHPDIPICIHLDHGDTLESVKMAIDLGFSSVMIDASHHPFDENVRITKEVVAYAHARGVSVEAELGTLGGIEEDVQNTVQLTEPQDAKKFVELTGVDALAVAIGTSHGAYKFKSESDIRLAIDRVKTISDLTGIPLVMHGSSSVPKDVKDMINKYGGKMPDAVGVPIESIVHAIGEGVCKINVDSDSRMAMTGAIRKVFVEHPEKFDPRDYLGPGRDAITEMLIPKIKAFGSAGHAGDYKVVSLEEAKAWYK
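Giardia FBPA (40 nM reagent) was preincubated 10 min at RT with compound (up to 57.5 uM final), then substrate plus GAPDH/TPI/NAD/arsenate coupling system with diaphorase/resazurin was added; resorufin fluorescence (525/598 nm) was read after 20 min.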
AMA1 RON2 block = qHTS for Inhibitors of AMA1-RON; Towards Development of Antimalarial Drug Lead: Primary Screen; Plasmodium falciparum AMA1 (3D7) - RON2 peptide interaction; AlphaScreen AMA1-biotinylated RON2 peptide binding; Potency, µM (series often up to 58.2 µM), inactives show top-dose activity change, negative = inhibition, actives largely listed as inhibitors; hit rate 0.2% among 360,000; AID 720542, 2013;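 also: 0% = vehicle wells and -100% = peptide control; nearly all actives have a fitted effect of over 45% in size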
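AMA1 (3D7) with his tag at 25 nM final met compounds first, then biotinylated RON2 peptide at 25 nM; detection used donor plus acceptor beads, 10 µg/mL apiece, read by AlphaScreen after 30 min at room temperature.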
AmpC inh no detg = qHTS Inhibitors of AmpC Beta-Lactamase (assay without detergent) | AmpC nitrocefin hydrolysis, absorbance 480 nm, 0.0001% Triton | Potency, µM (titrated, usually from 57.1 µM), inactives show at the top dose activity change, negative = inhibition, hits mostly inhibitors | AID 485341, 2010 | hit rate 0.52% among 330,000 | P00811;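 also: plate controls were no compound for no effect and no enzyme for full effect; nearly all actives have a fitted effect of over 20% in size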
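20 mM phosphate pH 7.0 + 0.01% (detergent screen) or 0.0001% Triton X-100; 5.3 nM AmpC reagent; cpd preinc 15 min RT; nitrocefin (800 uM stock) to start; A480 q20 s × 4 min; Activity was normalised to no-enzyme and no-compound control wells.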
Giardia growth = qHTS Assay for Inhibitors of Fructose-1,6-bisphosphate Aldolase from Giardia Lamblia: Giardia lamblia growth inhibition; shares compounds with Giardia FBPA inh-1; Giardia lamblia trophozoite growth inhibition; Potency, µM (doses to about 57.5 µM), for inactives: at the highest dose activity change, negative = inhibition, actives largely listed as inhibitors; hit rate 5% among 1,500; AID 2785, 2010;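 also: trophozoites exposed to compound for 48 h at 37 °C; nearly all actives have a fitted effect of over 70% in size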
Mammalian tox = qHTS Assay for Inhibitors of Fructose-1,6-bisphosphate Aldolase from Giardia Lamblia: Mammalian cellular toxicity | mammalian cell viability counter-screen, qHTS | AID 2786, 2010 | Potency, µM (doses to about 57.5 µM), for the others: at the top dose viability change, negative = toxicity, actives largely listed as inhibitors | shares compounds with Giardia FBPA inh-1 | hit rate 4% among 1,500;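 also: Chinese hamster ovary cells used as mammalian cytotoxicity surrogate; viability measured as cellular ATP by luminescence; compound exposure lasted 48 h before reading; nearly all actives have a fitted effect of over 60% in size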
Giardia FBPA inh-2 = qHTS Assay for Inhibitors of Fructose-1,6-bisphosphate Aldolase from Giardia Lamblia: Primary screen confirmation. shares compounds with Giardia FBPA inh-1. purified Giardia aldolase enzyme activity, qHTS. Potency, µM (top dose mostly 57.5 µM), for the others: top-dose activity change, negative = inhibition, actives largely listed as inhibitors. hit rate 5% among 1,500. AID 2787, 2010; also: nearly all actives have a fitted effect of over 45% in size
Rabbit aldolase = qHTS Assay for Inhibitors of Fructose-1,6-bisphosphate Aldolase from Giardia Lamblia: Rabbit FBPA Selectivity; shares compounds with Giardia FBPA inh-1; Rabbit muscle FBPA enzyme inhibition, selectivity counter-screen; Potency, µM (titrated, usually from 57.5 µM), inactives show top-dose activity, negative = inhibition, hits mostly inhibitors; hit rate 4% among 1,500; AID 2794, 2010; also: nearly all actives have a fitted effect of over 60% in size
GAPDH coupling = qHTS Assay for Inhibitors of Fructose-1,6-bisphosphate Aldolase from Giardia Lamblia: Coupling assay counterscreen confirmation; GAPDH coupling enzyme counterscreen, biochemical, qHTS; shares compounds with Giardia FBPA inh-1; Potency, µM (titrated, usually from 57.5 µM), for inactives: top-dose activity change, negative = inhibition, most hits filed as inhibitors; hit rate 6% among 1,500; also: nearly all actives have a fitted effect of over 55% in size
Numbers without * were called inactive; ? = inconclusive; / = not tested or not shown; ! = a repeat was not active; [ ] = dose if it differs, or a comment. Calls follow the shape of the dose curve; as a rule, active = well fitted curve in the direction sought with a large enough effect; inconclusive = small, poorly fitted or top-dose-only effect, or another doubt; inactive = no such curve, though single readings can be large; an effect the other way counts as inactive or inconclusive. Unless noted, % is scaled to controls: 0 for no effect and ±100 for the full control effect; potency is read from the fitted curve at half-maximal effect.

SMILES	AmpC detergent	Giardia FBPA inh-1	AMA1 RON2 block	AmpC inh no detg	Giardia growth	Mammalian tox	Giardia FBPA inh-2	Rabbit aldolase	GAPDH coupling
COc1ccc(N=Cc2cc(Cc3ccccc3Cl)cc([N+](=O)[O-])c2O)cc1OC	5%	0.56µM*	14%	-29%	2%[10.4 µM]	11%	?	-21%	-26%
O=C(Nc1ccc(F)cc1F)c1cc(=O)n(-c2ccccc2)c(=O)[nH]1	-3%	7.9µM*	49%	6%	27%	-11%	-7%	4%	-2%
CCC1CCC2(CC1)NNC(=S)NN2	-5%	13µM*	14%	-13%	-11%[10.4 µM]	6%	-6%	2%	5%
CCCSc1nc(C)cc(C)c1S(=O)(=O)c1ccccc1C	-17%	2%	27%	-39%	/	/	/	/	/
CCC(C)N1C(=O)/C(=C/c2ccc3c(c2)CCN3CCCCl)C(=O)NC1=S (centres undefined)	-8%	11µM*	27%	-53%	6%[10.4 µM]	-5%	?	-8%	6%
COc1cc(C(=O)NC(=S)N2C[C@H]3C[C@H](C2)c2cccc(=O)n2C3)cc(OC)c1OC	-8%	11µM*	97%	-14%	11%[10.4 µM]	17%	3%	10%	9%
CCOC(=O)Cc1csc(NS(=O)(=O)c2ccc(NC(C)=O)cc2)n1	-19%	14µM*	10%	-17%	0%	16%	8%	15%	17%
Cc1ccccc1NC(=O)c1c(NC(=O)c2ccco2)sc2c1CCC(C(C)(C)C)C2 (centres undefined)	8%	/	/	/	/	/	/	/	/
C=CCNCCCOc1ccc(Cl)cc1C(C)(C)C	-1%	18µM*	-8%	28%	7%	-25%	-15%	-14%	-16%
COc1cc(/C=C2\SC(c3ccc(C)cc3)=NC2=O)cc(OC)c1OC	3%	?	19%	6%	/	/	/	/	/
CCOC(=O)Cc1csc(NC(=O)CCCc2ccccc2)n1	7%	35µM*	11%	-20%	-23%	-2%	-17%	-7%	-12%
Cn1[nH]c(-c2ccccc2)c(/C=N/O)c1=O	-3%	16µM*	56%	0%	5%[10.4 µM]	28%	-12%	-4%	6%
CC1(C(=O)NCCc2ccccc2)Cc2c(-c3ccccc3)ccnc2O1 (centres undefined)	/	/	-17%	/	/	/	/	/	/
COc1ccc(C2/C=C\CN(S(=O)(=O)c3ccc(C)cc3)C(Cc3ccccc3)C(=O)N2Cc2ccc(F)cc2)cc1 (centres undefined)	/	-3%	/	/	/	/	/	/	/
Cc1c(Br)c(=O)oc2c(Br)c(O)ccc12	5%	-10%	21%	-29%	/	/	/	/	/
O=C1[C@H]2[C@H]3[C@H](O)[C@H](O)C/C(=N/OC[C@@H](O)COCc4ccco4)[C@@H]3CC[C@@H]2C(=O)N1C1CCCCC1	/	-4%[12.9 µM]	/	/	/	/	/	/	/
CCOC(=O)Cc1csc(NC(=O)CN2CCOCC2)n1	11%	14µM*	44%	1%	0%[10.4 µM]	1%	4%	5%	15%
O=c1[nH]c(=O)n(CCC2=CCCCC2)c(O)c1/C=N/Nc1ccccc1	-1%	-27%	-2%[2.32 µM]	-10%	/	/	/	/	/
Cn1cnc(S(=O)(=O)N2CCCCC2c2cc(C(=O)Nc3cccc(C#N)c3)no2)c1 (centres undefined)	/	/	-19%	/	/	/	/	/	/
O=C(NNC(=S)Nc1ccc(Cl)c(Cl)c1)c1ccccn1	3%	14µM*	-75%	-46%	-15%[10.4 µM]	?	28%	15%	18%
O=c1c2ccccc2n2c(=S)[nH]nc2n1-c1ccccc1	-6%	7.1µM*	93%	-9%	-8%	4%	6%	14%	15%
O=C(NC(=S)N1C[C@H]2C[C@H](C1)c1cccc(=O)n1C2)c1ccc(Cl)cc1	?	?	117%	-6%	/	/	/	/	/
O=[N+]([O-])c1ccc(N/N=C/c2ccc[nH]2)cc1	23%	18µM*	-17%	?	0%[10.4 µM]	1%	-26%	-18%	?
Cn1ncc(C(N)=O)c1NC(=S)NC(=O)c1ccc(Br)o1	8%	16µM*	44%	-38%	-7%[10.4 µM]	-9%	1%	5%	8%
NC(=O)C1(N2CCCCC2)CCN(C(=S)Nc2ccc(S(N)(=O)=O)cc2)CC1	2%	7.9µM*	2%	-16%	87%	-3%	-23%	-15%	-20%
SMILES	AmpC detergent	Giardia FBPA inh-1	AMA1 RON2 block	AmpC inh no detg	Giardia growth	Mammalian tox	Giardia FBPA inh-2	Rabbit aldolase	GAPDH coupling
O=c1cc(-c2ccccc2)oc2cc(O)c(O)cc12	/	-12%	/	/	/	/	/	/	/
Nc1nc2c(s1)CCc1c-2cnn1-c1ccccc1	89µM*	0.4µM*	8%	-49%	?	?	13µM*	14µM*	13µM*
COC(=O)C1=C(C(=O)OC)[C@@H]2N(C)c3ccc(OC)cc3[C@@]23C[C@@H](C(=O)OC)N(S(=O)(=O)c2ccc(C)cc2)C3=N1	/	0%[12.9 µM]	/	/	/	/	/	/	/
CN(C)C1C(=O)C(C(N)=O)=C(O)C2(O)C(=O)C3=C(O)c4c(O)cccc4C(C)(O)C3CC12 (centres undefined)	?	?	-26%	-45%	/	/	/	/	/
C[n+]1cccc2c(Br)ccc([O-])c21	-5%	0.18µM*	-22%	3%	20µM*	-16%	4µM*	13µM*	4.5µM*
Cc1cc(NC(=O)CSc2nnc(C3COc4ccccc4O3)n2N)no1 (centres undefined)	1%	20µM*	15%	13%	-25%	17%	-6%	3%	-1%
O=C(NCc1ccc2[nH]c3c(c2c1)CCCC3)c1ccc(S(=O)(=O)N2CCCC2)cc1	-13%	-3%	-9%	-10%	/	/	/	/	/
O=C(O)CCC(=O)c1ccc(C2CCCCCC2)cc1	/	/	-6%	/	/	/	/	/	/
Cc1c(O)nc(SC2CC(=O)N(c3cc(Cl)cc(Cl)c3)C2=O)[nH]c1=O (centres undefined)	/	/	49%	/	/	/	/	/	/
COc1ccc(SCC(Cc2ccccc2)N2CCN(CC(C)C)CCC2=O)cc1 (centres undefined)	/	-3%	/	/	/	/	/	/	/
O=C1CCCCCC(=O)[C@H](O)C[C@H](c2ccccc2)O1	/	/	-5%	/	/	/	/	/	/
